Measurements from ChEMBL document CHEMBL3988442, “University of Dundee, Small-Polar-MMV Screening Library” (2021).
In all, about 48,000 compounds went through this assay and about 13,000 (27%) showed an effect of 50% or more. The list shows a part of the results.

The molecules below were run on Wolbachia pipientis (assay: Anti-Wolbachia Cell-Based Screen). Conditions: 5 µM.
Assay type: functional
Design: scale not given: in the data most compounds retested in dose-response had high values

Compound	Percent Effect
OC(CN(Cc1ccccc1)Cc1ccccn1)c1cccs1 (stereo unspecified)	-16.67%
O=C(CC1OCCc2ccsc21)NCC1CC1 (stereo unspecified)	-1.416%
Cc1ccc(C2CCCCCN2Cc2cn(C)nc2C)s1 (stereo unspecified)	10.12%
O=C1CN(C(=O)c2cccc(C(F)(F)F)c2)CC(O)CN1CC1CC1 (stereo unspecified)	100.3%
CCNc1ccnc(NC2CCN(C(=O)c3ccc(C)cc3)CC2)n1	10.68%
Cc1cc(C2CCC2)nc(N(C)CCc2ccccn2)n1	10.11%
CNC(=O)CCCNCc1c(C)nn(C)c1N(C)C	-1.91%
CC(C)N1CCCC(N2CCOC3(CCCC3)C2)C1=O (stereo unspecified)	-1.206%
CCN(CC)C(=O)CCn1ncc2c(Cl)cccc21	18.4%
CC(C)(C)c1n[nH]c(C2CN(Cc3ncc[nH]3)CCO2)n1 (stereo unspecified)	-4.416%
COc1cc(CN(C)C(=O)NCCC(=O)NC2CCCC2)ccc1SC	-22.89%
CC(O)CN1CCN(C(=O)c2cccc(CC#N)c2)CC1 (stereo unspecified)	0.248%
CC(C)C(=O)NS(=O)(=O)c1ccc(C#N)cc1C(F)(F)F	109%
CNC(=O)Cc1ccc(NC(=O)NCc2ncc(C)s2)cc1	-0.2896%
C[C@]1(O)CCN(Cc2cccnc2)C[C@@H]1Oc1cccc(F)c1	99%
CNC(=O)NCC(CO)Cc1ccccc1OC(F)(F)F (stereo unspecified)	119.9%
COc1cc(Cl)ccc1CNC(=O)N1CCC(n2cncn2)CC1	88.5%
C[C@H](NC(=O)Cc1csc(-c2cccc(Cl)c2)n1)C(=O)O	100.7%
O=C(O)C(F)(F)F.O=C(O)C(F)(F)F.c1cncc(-c2ncnc3c2CCN(Cc2ccsc2)CC3)c1	91.57%
CN1CCC2(CC1)CN(Cc1ccc(C3CCCCO3)o1)CCCN2C (stereo unspecified)	6.017%
CCc1ccc(CN2CCN(Cc3ncc[nH]3)[C@H]3CS(=O)(=O)C[C@H]32)nc1	8.56%
Cc1ccc(C)c(S(=O)(=O)N2CCN(C)C3(CCC(=O)N(C)CC3)C2)c1 (stereo unspecified)	-7.559%
Cc1cc(C2CCC2)nc(N(C)Cc2cnccn2)n1	-5.292%
CO[C@@H]1CCC[C@@H](N(C)C(=O)c2cc(F)ccc2F)[C@H]1O	130.1%

Compound	Percent Effect
O=C(NCCCn1ccnc1)Nc1ccn(CCc2ccccn2)n1	-2.122%
CCS(=O)(=O)N1CCO[C@H]2[C@H](OCC3CCCC3)CC[C@@H]21	-19.91%
COc1c(NS(=O)(=O)c2ccc(F)c(C)c2)c(C)nn1C	6.685%
CC(C)OCCCN(Cc1cnn(C)c1)Cc1ccccn1.O=C(O)CC(O)(CC(=O)O)C(=O)O	84.46%
CC(C)c1noc(C2CCCN2C(=O)Cc2cn3ccsc3n2)n1 (stereo unspecified)	5.125%
O=C(CC1CC1)NCc1cn2c(n1)CN(C(=O)C1CCOCC1)CC2	7.38%
Cc1nc(C)n(C2CCCN(C(=O)CCOc3cccc(F)c3)C2)n1 (stereo unspecified)	103.4%
CCOC(=O)N1CCN(Cc2ccc(OCc3nccn3C)cc2)CC1	3.799%
CCNC(=O)COc1ccc(C(=O)NC(C)CCc2ccco2)cc1 (stereo unspecified)	6.867%
Cc1ccc(CN2CC[C@@H](N(C)C(C)C)[C@@H]2Cc2ccccc2)o1	-15.45%
Cl.c1cc(CNc2cnc(C3CCCN3)cn2)ccn1 (stereo unspecified)	93.64%
c1ccc2oc(CN3CCOC(Cn4cccn4)C3)nc2c1 (stereo unspecified)	90.04%
COCCN1C2(CCN(C(=O)c3cccs3)C2)c2ccccc2S1(=O)=O (stereo unspecified)	112.6%
COc1cccn(CC(=O)N(C)CCSC)c1=O	-16.92%
Cc1noc(C)c1C(C)NC(=O)N1CCN(c2cccs2)CC1 (stereo unspecified)	5.123%
CC(C)CCNC(=O)C1CCCN1C(=O)Nc1cccc(F)c1 (stereo unspecified)	134.2%
CCC(=O)NCC(CC)Oc1cccc(F)c1 (stereo unspecified)	-9.029%
CC(C)c1nnc(CNc2ccc(SC(F)(F)F)cc2)o1	-0.02401%
OCC1(CC2CC2)CCCN(Cc2cnc(C3CCCCC3)nc2)C1 (stereo unspecified)	-2.459%
Cc1ccc(F)c(NC(=O)CCC(=O)N(C)Cc2cc(C3CC3)[nH]n2)c1	-39.88%
O=C(NC1CC1)c1cc(C2CC2)nc2onc(C3CCNCC3)c12	97.57%
CC1(NC(=O)Cc2csc(C(C)(C)C)n2)CCS(=O)(=O)C1 (stereo unspecified)	-4.538%
CCn1nc(C)cc1C(=O)Nc1cc(F)ccc1OCC1CCCO1 (stereo unspecified)	-4.642%
CC(C)c1nnc(NC(=O)Cc2csc(-c3nnc[nH]3)n2)s1	3.837%

Compound	Percent Effect
O=C(CCC(=O)N1CCNC(=O)C1c1cccc(F)c1)NC1CCCC1 (stereo unspecified)	-14.56%
CN(C)CCNC(=O)c1ccc(OC2CCN(S(C)(=O)=O)CC2)c(Cl)c1	-4.841%
COc1ccc(NCc2ccccc2N2CCN(C(C)=O)CC2)cn1	3.995%
Cc1nn(C)c(N(C)C)c1CNCC(O)c1ccccc1 (stereo unspecified)	-19.87%
COc1ccc(Cl)cc1CN1CC(n2cccn2)C1	-1.811%
CN(CCCc1cnn(C)c1)Cc1cc2n(n1)CCCNC2	97.92%
CCOC[C@H]1CC[C@H]2[C@H](CCN2S(=O)(=O)Cc2ccccc2)O1	-6.562%
CN(CCn1cccn1)S(=O)(=O)c1ccc(C#N)cc1	-4.99%
c1cc(CN2CCC(c3ccnc4nccn34)C2)ccn1 (stereo unspecified)	128.4%
CS(=O)(=O)N1CCC(C(=O)NCCNc2ncccn2)CC1	-2.901%
Cn1cccc1C(=O)N1CCCC2(CCN(CCN3CCCC3)C2=O)C1.O=C(O)C(F)(F)F (stereo unspecified)	-2.422%
O=C(c1ccnnc1)N1CC[C@H](OCC2CC2)[C@@H]1Cc1ccncc1	0.4029%
Cn1nc(-c2ccccc2NC(=O)c2cncc(Br)c2)ccc1=O	-4.851%
Cn1c(N)nnc1SCc1ccc(Cl)cc1Br	-13.54%
CC(C)(C)c1nc(CN(Cc2cccs2)C2CCS(=O)(=O)C2)cs1 (stereo unspecified)	26.63%
CCCNC(=O)CCC(=O)N1CCC(c2n[nH]c(C3CC3)n2)CC1	-17.72%
Cc1noc(CN2CCCC(Cn3nc(C)nc3C)C2)n1 (stereo unspecified)	104.9%
Cc1ncoc1C(=O)N1CCn2c(COCC3CC3)cnc2C1C (stereo unspecified)	-11.18%
CCCc1cncnc1N1CCC(NCCc2ccc(O)cc2)CC1	1.389%
Cn1cc(CN2CC[C@H]3O[C@H](C(=O)NCc4ccco4)CC[C@H]32)cn1.O=C(O)C(F)(F)F	-21.14%
O=C1CC(c2ccccc2)c2snc(C(=O)O)c2N1 (stereo unspecified)	-4.128%
Cc1c(C)c2c(c(C)c1O)CC[C@](C)(C(=O)O)O2 [(R)-TROLOX]	132.5%
Cc1csc(NC(=O)[C@@H]2C[C@H]3[C@H](CCN3c3ncccn3)O2)n1.O=C(O)C(F)(F)F	118%
